Source: the supplement of paper PMC10681739
Whole data set: some 2,700 sequences, median “arbitrary fluorescence units” near 4,100, cut for the highest 2% near 54,000. Shown is part of a subset that was picked to be rich in the highest values.

Target: T1, ETS1 (UniProt P14921)
T1 sequence: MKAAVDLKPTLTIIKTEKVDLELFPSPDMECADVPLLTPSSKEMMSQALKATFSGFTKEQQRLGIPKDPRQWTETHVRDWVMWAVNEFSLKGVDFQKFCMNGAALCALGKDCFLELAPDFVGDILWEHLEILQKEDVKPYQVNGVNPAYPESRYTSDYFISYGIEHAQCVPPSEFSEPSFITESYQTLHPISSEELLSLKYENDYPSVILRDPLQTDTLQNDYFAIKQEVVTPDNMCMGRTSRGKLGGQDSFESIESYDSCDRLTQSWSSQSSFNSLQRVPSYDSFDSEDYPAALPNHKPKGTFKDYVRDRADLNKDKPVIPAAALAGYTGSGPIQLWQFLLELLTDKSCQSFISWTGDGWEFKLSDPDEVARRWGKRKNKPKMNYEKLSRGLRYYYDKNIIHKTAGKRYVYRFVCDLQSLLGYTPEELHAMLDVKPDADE
Assay: ETS1 binding intensity (PBM fluorescence) (arbitrary fluorescence units); higher = stronger binding
Conditions: ETS1 concentration 10 nM
Experimental: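 gcPBM on wild-type 36-bp genomic probes with two neighbouring ETS1 sites (4-24 bp apart). Recombinant human ETS1 (10 nM) was detected with anti-ETS1 antibody fluorescence. Values are medians over 3 replicate spots. The probes sit in constant array flanks that are not printed.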

Sequence | ETS1 binding intensity
ACGACGCAGCCACTTCCGATTCCGGTCGGAGCACCG | 8910
TCCGCGTCCCCACATCCTCCGGATGCCCAGCGGTTG | 1980
GCGTTACTTCCGGCGCGCGGCGGGCGGAAGTCCGGG | 69700
CTGATAGGGGAAGTGGGAGTTGACAGGATGGTTTAA | 424
CTCTTGGCAACATCCGGTCACATCCCCTCCGCTATT | 60900
TTCTTGGCCACATCCGTCTCCCGGAACTGCTCCTTC | 8980
GCCGCCGCGTACTTCCGGCCGGAAGAAAGGGCGGGC | 65400
CGGGCACTTCCGGCGCGAACCGCTACTTCCGGTGCG | 95900
TGGGGTCTTCCGGTTGGACCCCTGCTTCCGCTGATT | 24400
CCCCACATCCGGTGCGGCGACGCCACTTCCGCCCAC | 78100
AGAATGAGCTGCAGGAAGGCGGAAGCACTAGCGTGC | 421
GCCGCGGCGGAAGAGGCTCGGGGAGGAAGTTATTTG | 1880
CGCTGCTTCCGGGTCTCGGCAAGCACTTCCGGGGTG | 30400
ATGCAGAAAGTGGGAAGTGAGGAAATGAGGGCAGCG | 232
CAGGCCGGAAGTACGTGAGAGGAGACTTCCGGCCAC | 31200
GGAAAGACGGCAGGAAATGGGGAAGTGGGAGGGAGA | 6220
GCAACTTCCGCCCTGAGAAGGGTGGGGCTTCCGTCT | 63000
GGCTTCAGGATGCATTGACAATTAAAGGAAGTCAGA | 275
GCCGAGGACACTTCCGCGGGCGGAACCTGCCGGCAC | 5200
TGCCCTGCCTGCTTCCTCCCTTCCTTTCAACCCCAA | 2350
TCCACTCTGCGGAAGCCACGTTCATCCTGCCCTGCC | 586
TCGGCCACTTCCGGCGCGCGGGGCGGAAAGCGGGCG | 75800
GCACCCGGAAGCCGCTTGCGGGCTCCCGGAAGCGGC | 8720
CCCGGAGTTCCGCGCGGCGCCAGCCCTTCCGCCACG | 375
CGTCCCACATCCGCCGACACGCCCCTTCCGGCCTAA | 20000
GTTACTTCCTCTCCCCAGGTCTCTCGGTTTCCTCAT | 23600
GGGTGCTTCCGGGGCAGCGCGCGCCACTTCCGACCT | 33500

Sequence | ETS1 binding intensity
TTCCGACCGGAAGTGAGAAGAGGAGGAAGTTGGCTG | 64200
TGAAACAGGAAGTCAGCTTCACAGCAGGAAGCAGAC | 16400
GCCGGCGAGCGGAAGAGGCTGCAGGAAGGCCGGCCC | 3170
TGTGATGTTTCCTCTTGCTGTGGTTTCCTGTCATGG | 4090
GCCCCACTTCCCTCCCGCGGTCACACTTCCGGCGGC | 12500
AGCATTCCACTTCCTGTCTTGATTCCTGTATTAGAG | 62700
GAGGCGGGACTTCCTACAGCACTTCCGGCCAGAGCC | 26500
AAGACTTCTACTTCCGGAGACTTCCTCATGCCATGC | 33400
TTCTTCACAAGCGGATGTCACTTCCTGCCTGTGACA | 17200
GCCCACATCCGGCCCCTCCTTGCCCCGGAACCTCCT | 70100
TGCCACATCCTGTCTTTTTACCTCCTTTCCTGCTTA | 51200
GCCGGAGACTAGCTTCCGCTTCCGGTGTGAGCGGCC | 26200
GGATCAGGAAGTCACGACATGGCGACCATCCTGGCT | 1720
CTCTAGGTCTAACATCCCTCGGAAGTTCGTGCAGCG | 175
CACCCATTTTCACTTCCGCTTCCGGTTGTCACAGGC | 26500
TTCCTCAGGGAAGTTCGGGTGAGAGGAAGTGCCTGC | 228
GAGAACTTCCGGCTGCAGTACAACCATTTCCGGGCT | 68300
CAAGCGATTCTTCCGCCTCAACTTCCTGAGTAGCTG | 5800
GCCACCGCCCCTTCCGGGTCCGGAACGGCTCCAGCT | 7050
CAACGGCAGCTTCCTGCGGCGCCGGAAACGCTTCAA | 12100
CCCTCCCCTTCCTGCCTGCCCTTCTTCCGGGGCACC | 8020
CGTGAGCGGAAGCGGCGCCATTCGTCTTCCGAGCGC | 6670
CTTAGTTTCCTCTGGCGATGCTAAAGAGGAAGTTAC | 2440
TGCAAAGCATCCTGGGTGCCAGGCTTCCTGGGGCTT | 1890
TGCTAAACTTCCCTGGGCCCCATCAGGAAATGTGAA | 185
GAGACGGGACTTCCGGCTCCCGGGGAAGTCCCGCCC | 53500
CAAACACATCCTGTTTGCACTTGACTTCCTGTTTTG | 37400

Sequence | ETS1 binding intensity
CGGGACAGGAAGTGTGGACAGGCTCCTTCCTGTTTG | 15000
AGTCTAGTTGCCAGGAAACAGGATGTGGGAGGGACA | 3800
CTGGGCCCTTCCTGCCAGGTTGCACTTCCTGATAGC | 8540
GCAGAAGGGAGGAAGAAGCAGGCGGAAGCAGCCGGT | 522
AGCACTTCCTGTTTGATCTCTATGATCCATCCTGTT | 106000
CAACAGGAAATACATACCTGTCCTGAGAGGAAGCAC | 7320
AGGAGGAATGGCAGGAAGAGGAAGTGAAACCGACAA | 1690
TGCGGGGCGGAAGCCGGGGCGTGACTTCCGGCGCCG | 11600
TATTCAAAGCCCACTTCCTTCCTGTAGCATTCATTC | 6220
AGCCTTTGTATTTCCTTTCAGAGGAAACCCCAATGC | 5570
CTGACCTGCTTCCTCATGGTTGTTTCCTGCCTATTG | 3740
TGTGATTTTCCATCCTGCCATTTCCTGGCACCCAGA | 4620
ACTTGACATTTCCTGCCTCCTGTTTCCTCATCACTC | 22500
CGTCCTGACTTCCGGGGCGGGACGGAAGAGCGGGCG | 25800
CGCCGCATCCGGTAGCGAGAGTTCAACTTCCTGACT | 56600
GGCTGGGGCGGATGCCGGGGCTGTTCCGGGCCCTCC | 1230
CCCAGCGAGAGGTTTCCTCTTCCGGCACCTGACCCC | 4930
ATCTCACCTTCCTGGTGTCTGGGCTTCCGCAGCTTC | 662
CCGGCACTTCCGGCAGGCCAGGGCACTTCCGGGACC | 58000
GCTCCACCTTCCGGCCCATGGACACGGATGCCGAGG | 16100
AACCAACAACTTACTTCCTTCCGGGTTTGGTGCAGA | 5690
TATGTATTTCCTTATTGCAAAGGGCGGAAACGTGTA | 3980
TTCCACTTCCGGTCTTACCCGGCTACTTCCGCTGCT | 147000
CTTCCACATCTTCCTGCAGAGCATCCTGTCTGTGCA | 4230
CCGGGAGCTCCGGATGCAGACAGGAAGTGGGCAGGG | 9950
GGGAGGCGGAAAGGGGCGGGACCACTTCCGGCCTAG | 22100
